Source: PubChem BioAssay (National Center for Advancing Translational Sciences (NCATS))
TrxR1 inh = rat TrxR1 inhibition; O89049; recombinant rTrxR1, NADPH fluorescence consumption, selenite substrate; Potency, µM (titrated, usually from 114 µM), most hits filed as inhibitors; 1% of 390,000 active; AID 588453; note: nearly all actives have a fitted effect of over 65% in size
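Rat TrxR1 (90 nM in the dispensed reagent) was pre-reduced with 400 uM NADPH for 5 min at room temperature, then incubated with compound for 15 min. After 400 uM selenite was added, NADPH fluorescence (Ex 340/Em 450 nm) was followed for 8 min.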
BRCA1 expr up = increases BRCA1 expression | MCF7-BRCA1-FFLuc reporter, luminescence, 48 h; response scale: scaled: vehicle 0%, 10 µM genistein 100% | Potency, µM (titrated, usually from 46.1 µM), hits mostly activators | 1.1% of 380,000 active; note: nearly all actives have a fitted effect of over 80% in size
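Quantitative HTS in MCF7 cells stably reporting BRCA1 expression via firefly luciferase. Compound treatment lasts 48 h at 37 °C in phenol-red free MEM. Activation is expressed relative to genistein at 10 microM and DMSO.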
mIDH1 inhibitor = inhibitors of human mutant IDH1 R132H; O75874; IDH1-R132H enzyme, NADPH consumption, diaphorase/resazurin fluorescence; Potency, µM (doses to about 76.6 µM), usual class: inhibitors; 0.093% of 390,000 active; AID 602179; note: nearly all actives have a fitted effect of over 65% in size
Target sequence (O75874 whole entry R132H, stated change not applied): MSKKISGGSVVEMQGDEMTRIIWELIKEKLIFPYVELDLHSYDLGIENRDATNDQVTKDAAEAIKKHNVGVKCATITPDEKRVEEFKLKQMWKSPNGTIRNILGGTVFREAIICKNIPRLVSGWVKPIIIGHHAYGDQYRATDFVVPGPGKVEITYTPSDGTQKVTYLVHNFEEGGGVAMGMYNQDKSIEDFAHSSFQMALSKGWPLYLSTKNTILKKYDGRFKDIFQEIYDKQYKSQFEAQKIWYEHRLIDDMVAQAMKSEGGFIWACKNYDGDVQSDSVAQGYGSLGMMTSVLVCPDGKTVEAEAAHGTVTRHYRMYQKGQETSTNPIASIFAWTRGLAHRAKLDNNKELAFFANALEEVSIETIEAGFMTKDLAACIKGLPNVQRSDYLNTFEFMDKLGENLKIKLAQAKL
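IDH1-R132H (0.5 ug/mL) preincubated 30 min with compound, then NADPH (0.016 mM) and alpha-KG (2 mM) added; 80 min at RT, pH 7.5. Remaining NADPH coupled via diaphorase/resazurin to fluorescence (540/590 nm); concentration-response curves normalized to no-enzyme control.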
IL2 activator = activators of IL-2 | IL-2 activation reporter assay, cell-based qHTS; stimulated with anti-CD3/CD4/CD28 beads; in transgenic mouse T cells | activation, % (series mostly up to about 46 µM) | 0.065% of 360,000 active | AID 652025; in the data active = activation above about 50%; inconclusive = mostly about 30% to 49%
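Unstimulated transgenic mouse T cells; 60-min compound exposure; bead-based TCR/CD4/CD28 stimulation; 18 h culture, 37 degrees C; dual fluorescence (EGFP, DsRed) plate cytometry.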
TrxR1 substrate = substrates of rat thioredoxin reductase 1; AID 588456; O89049; 0.01% of 390,000 active; purified TrxR1 substrate turnover, NADPH consumption readout; Potency, µM (titrated, usually from 114 µM); note: nearly all actives have a fitted effect of over 50% in size
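Rat TrxR1, dispensed at 90 nM, was prereduced with 400 uM NADPH (final) for 5 min at ~22 deg C, then incubated with compound 15 min before 400 uM selenite. A first-read NADPH fluorescence drop versus no-compound background flagged substrates.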
Giardia kill = kills Giardia lamblia | 0.15% of 340,000 active | AID 540267 | Giardia lamblia trophozoite viability | activity change, % at 7.66 µM, hits read low; in the data active = activity change below about -80%; inconclusive = between about -30% and that limit;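 note: parasites exposed to compound for two days anaerobically before the ATP read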
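Luminescent ATP signal served as the viability read-out, measured 15-30 min after adding ATP detection reagent to trophozoites that had been incubated with compounds for 48 hrs at 37 deg C anaerobically at 100 cells/well.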
Large screens that a line does not name were inactive. Most compounds without a hit are left out; they make up all but 2.2% or so of the library. Unless noted, calls come from the whole dose curve; as a rule, active = well fitted curve in the direction sought with a large enough effect; inconclusive = small, poorly fitted or top-dose-only effect, or another doubt; inactive = no such curve, though single readings can be large; an effect the other way counts as inactive or inconclusive.

CCOc1ccc(C(c2c(O)nc(SC)[nH]c2=O)c2c(O)nc(SC)[nH]c2=O)cc1	TrxR1 inh 28µM
COc1ccc(OC)c(-c2c3cc(O)c(=O)cc-3oc3cc(O)c(O)cc23)c1	mIDH1 inhibitor 39.8µM
CC(/C=C/c1ccco1)=N\NC(=O)c1cccc(Cl)c1	TrxR1 inh inconclusive
COc1cccc2c1C(=O)/C(=C/c1ccc(N(C)C)cc1)C2	BRCA1 expr up inconclusive (no result: mIDH1 inhibitor, IL2 activator, Giardia kill)
CCc1ccccc1NC(=O)N1CCN(c2cc(-c3noc(C)n3)ccc2C)CC1	none (no result: IL2 activator, Giardia kill)
Cc1c(CC(=O)NCCc2ccccc2F)c(=O)oc2cc(O)c(Cl)cc12	TrxR1 inh 71µM (no result: BRCA1 expr up, IL2 activator, Giardia kill)
O=C(CC(Nc1ccccc1)C(=O)O)c1ccccc1 (configuration not stated)	TrxR1 inh inconclusive, BRCA1 expr up 11µM
COc1cc2c(NC3CCN(C)CC3)nc(N3CCCN(C)CC3)nc2cc1OCCCN1CCOCC1	TrxR1 inh inconclusive (no result: mIDH1 inhibitor, IL2 activator, Giardia kill)
COc1cccc(C2C=C(c3ccc(OC)cc3OC)Nc3nnnn32)c1 (configuration not stated)	TrxR1 inh 45µM
Cc1ccc(NC(=O)Nc2ccc3c(c2)OCO3)c(OC(F)F)c1	BRCA1 expr up 2.51µM
CC(C)Nc1nnc(SCC(=O)Nc2ccc3c(c2)C(=O)c2ccccc2C3=O)s1	BRCA1 expr up inconclusive
O=C(CCSCc1ccccc1)Nc1ccc2c(c1)OCCO2	none
CCOc1ccc(NC(=O)Nc2cc(C(C)C)c(O)cc2C)cc1	none
Cc1ccc2c3c([nH]c2c1C)-c1nonc1CC3	BRCA1 expr up 8.9µM
O=C(O)C(C(=O)/C=C/c1ccco1)=C1SCCS1	TrxR1 inh 25µM
Cn1c(-c2ccc(N)cc2)nc2ccccc21	none
Cc1occc1C(=O)NCc1cccc(CNC(=O)c2ccoc2C)c1	TrxR1 inh 8.9µM
Cn1cnc2cc(NCc3ccccc3Cl)ccc21	BRCA1 expr up 7.9µM
c1ccc(-c2ccc(-n3ccnc3)cc2)cc1	BRCA1 expr up 10µM
O=C(CCSc1ccc(Cl)cc1)c1ccco1	TrxR1 inh 10µM
COc1cc(OC)c(NS(=O)(=O)c2c(C)nc3sc(C)cn3c2=O)cc1Cl	none (no result: BRCA1 expr up, IL2 activator, Giardia kill)
COCCCNC(=O)CCn1c(=O)c2ccccc2n(CC(=O)Nc2cc(Cl)ccc2OC)c1=O	none (no result: IL2 activator, Giardia kill)
Cn1ccnc1SCC(=O)Nc1ccc2nc(SCC(=O)NC3CC3)sc2c1	BRCA1 expr up 3.5µM
Cc1ccc(N2C(=O)c3ccccc3C2Nc2ccc(S(=O)(=O)N3CCOCC3)cc2)nc1 (configuration not stated)	BRCA1 expr up 14.1µM
CCOC(=O)C1=C(CS(=O)(=O)c2ccc(C(C)(C)C)cc2)NC(=O)NC1c1cccc(OC)c1 (configuration not stated)	mIDH1 inhibitor inconclusive (no result: IL2 activator, Giardia kill)
Cc1ccc(OC(=O)c2cccc(S(=O)(=O)N(C)C)c2)c(-n2nc3ccccc3n2)c1	BRCA1 expr up inconclusive
Oc1ccccc1/C=N/c1c(-c2ccco2)nc2ccccn12	TrxR1 inh 79µM
OCc1cn(-c2ccccc2)nc1-c1cc2ccccc2o1	BRCA1 expr up 2.51µM
O=C(NC1CC1)c1ccc(-c2nc3ccccc3s2)s1	Giardia kill -100
Cc1ccc(NC(=O)CN2C(=O)CSc3ccc(S(=O)(=O)N(C)C)cc32)c(C)c1	none (no result: IL2 activator, Giardia kill)
CCC(=O)NCCc1nc2cc(NC(=O)c3cccc([N+](=O)[O-])c3)ccc2n1C	BRCA1 expr up 3.16µM
Cc1cc(OC(C)C(=O)N(Cc2ccc(N(C)C)cc2)Cc2ccco2)ccc1Cl (configuration not stated)	none (no result: BRCA1 expr up, mIDH1 inhibitor, IL2 activator, Giardia kill)
Cc1ccc(CNC(=O)CN2N=C(c3ccc(C)cc3)CCC2=O)cc1	none (no result: BRCA1 expr up, IL2 activator, Giardia kill)
c1ccc2c(c1)CCCN2	none (no result: BRCA1 expr up, mIDH1 inhibitor, IL2 activator, Giardia kill)
CCOC(=O)c1c(-c2ccccc2)csc1NC(=O)c1nc(SCC)ncc1Cl	none (no result: BRCA1 expr up, IL2 activator, Giardia kill)
CC(C)(C)C(=O)N1CCN(c2nc3ccccc3s2)CC1	BRCA1 expr up 3.2µM
CC(/C=C/c1ccco1)=N/NC(=O)c1ccccc1Cl	TrxR1 inh 16µM
CCOC(=O)c1cc(OC(=O)c2ccccc2F)n(-c2ccccc2)n1	none (no result: IL2 activator, Giardia kill)
Cc1ccccc1NC(=S)NC(=O)c1cncc(Br)c1	TrxR1 inh 13µM
Cc1ccc(NNC(=O)c2sccc2Cl)c(C)c1	none (no result: mIDH1 inhibitor, IL2 activator)
COc1cc2oc3cc(C#Cc4ccc(N)cc4)ccc3c(=O)c2cc1OC	none
c1ccc2sc(N3CCOCC3)nc2c1	BRCA1 expr up 8.9µM
O=C1CC(c2ccc3c(c2)OCCO3)Oc2ccccc21 (configuration not stated)	BRCA1 expr up 11µM
C/C(=N\NC(=O)c1ccc2c(c1)OCO2)c1ccc2c(c1)OCO2	BRCA1 expr up 7.9µM
CCOc1ccccc1NC(=O)Cn1c(=O)n(Cc2ccccc2)c(=O)c2c(C)c(C)sc21	none (no result: BRCA1 expr up, mIDH1 inhibitor, IL2 activator, Giardia kill)
COc1ccc(C(=O)C2C(=O)C(=O)N(Cc3ccco3)C2c2cccs2)cc1 (configuration not stated)	TrxR1 inh 44.7µM (no result: mIDH1 inhibitor, IL2 activator)
c1ccc2sc(N3CN(CCN4CCOCC4)CN(c4nc5ccccc5s4)C3)nc2c1	BRCA1 expr up inconclusive
COc1ccc(S(=O)(=O)N/N=C\c2ccc([N+](=O)[O-])o2)c(OC)c1	TrxR1 inh 35µM
O=C(c1cccc(Cl)c1Cl)N(Cc1ccco1)Cc1cccs1	TrxR1 inh 13µM (no result: mIDH1 inhibitor, IL2 activator)
Oc1c(I)cc(Cl)c2cccnc12	TrxR1 inh 7.9µM
CC(C)(Oc1ccc(Br)cc1)C(=O)Nc1cc(-c2nc3ccccc3[nH]2)ccc1Cl	none (no result: IL2 activator, Giardia kill)
COC(=O)C1=C(C)N(c2ccc(F)c(Cl)c2)C(=O)C1	TrxR1 inh 14µM
CCc1ccc2nc(N3CCN(C(=O)C(C)(C)C)CC3)sc2c1	BRCA1 expr up 13µM
CC(C)c1ccc(C2C3=C(CC(c4ccco4)CC3=O)Nc3nc(C(F)(F)F)nn32)cc1 (configuration not stated)	none (no result: mIDH1 inhibitor, IL2 activator)
Cc1ccc(/C(O)=C2/C(=O)C(=O)N(Cc3ccco3)C2c2cccs2)cc1 (configuration not stated)	none
COC(C/C=C/C(=O)[C@H](C)OCc1ccccc1)OC	TrxR1 inh 45µM
COc1ccc(-c2csc(NC(=O)CC(C)C)n2)cc1	BRCA1 expr up 8.91µM
CCOC(=O)c1ccc(NC(=O)CCc2c(C)nc3c(c(C)nn3-c3ccccc3)c2C)cc1	none (no result: BRCA1 expr up, IL2 activator, Giardia kill)
CCCCCC(=O)Nc1ccc2ccccc2c1	BRCA1 expr up 2.8µM
CC(C)(C)c1ccc(C(=O)NC(=S)NNC(=O)COc2ccccc2)cc1	none
